From PubChem BioAssay (NCATS)
Results filed as inconclusive are left out. Unmarked numbers belong to inactive results. Calls follow the shape of the dose curve; as a rule, active = well fitted inhibition curve with a large enough effect; inconclusive = small, poorly fitted or top-dose-only effect; inactive = flat fitted curve, though single readings scatter.

target: Calcium and integrin-binding protein 1 (Homo sapiens) (UniProt Q99828); experiment: Primary qHTS for Identification of Calcium Integrin Binding Protein 1 (CIB1) Competitor (AID 1508620); settings: CIB1-GST / FITC-alphaIIb peptide fluorescence polarization; series mostly up to 114 µM; activity change, negative = inhibition: at the top concentration;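 also: GST tagged CIB1 binding a fluorescein labelled alphaIIb integrin peptide tracer; top concentration of the series differs between compounds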
Sequence (Q99828 whole entry, looked up): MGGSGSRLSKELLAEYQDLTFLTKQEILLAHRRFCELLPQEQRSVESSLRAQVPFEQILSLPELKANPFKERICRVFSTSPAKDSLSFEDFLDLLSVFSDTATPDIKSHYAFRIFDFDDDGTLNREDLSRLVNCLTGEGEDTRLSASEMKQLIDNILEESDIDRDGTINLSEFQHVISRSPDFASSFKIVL
In short: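 Fluorescence polarization competition: CIB1-GST (1 uM final) preincubated with compound 15 min at room temperature, then FITC-labeled alphaIIb peptide (100 nM final) added for another 15 min. Polarization read at Ex 480/Em 540.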
% is scaled to controls: 0 for no effect and ±100 for the full control effect.

Row | Compound | activity change, negative = inhibition
1 | O=S(=O)(c1ccc(S(=O)(=O)n2cnc3ccccc32)cc1)N1CCCCCC1 | 1.42% [at 57.7 µM]
2 | CC(=O)O[C@H]1C(=O)[C@@]2(C)[C@H]([C@H](OC(=O)c3ccccc3)[C@]3(O)C[C@H](OC(=O)[C@H](O)[C@@H](NC(=O)c4ccccc4)c4ccccc4)C(C)=C1C3(C)C)[C@]1(OC(C)=O)CO[C@@H]1C[C@@H]2O | 3.7% [at 30.2 µM]
3 | CC(=O)c1c(O)cc(O[C@@H]2O[C@H](CO)[C@@H](O)[C@H](O)[C@H]2O)cc1O | -5.24% [at 57.7 µM]
4 | CC1=C(C(=O)OCc2ccccc2)C(c2ccc(-c3ccccc3)cc2)NC(=O)N1CCCCCC(=O)O (stereo not given) | -17.8%
5 | CN[C@H](C(=O)N[C@H](C(=O)N(C)[C@H](/C=C(\C)C(=O)O)C(C)C)C(C)(C)C)C(C)(C)c1ccccc1 | 1.14%
6 | COc1c2cc(c(O)c1OC)-c1cc(ccc1O)CCC(O)CCCC2 (stereo not given) | -1.15% [at 57.7 µM]
7 | C=CC(C)(C)c1[nH]c2cc3c(cc2c1CC1NC(=O)C2=CCCN2C1=O)C=CC(C)(C)O3 (stereo not given) | -0.0061% [at 57.7 µM]
8 | CC1(C)CC2C(O)c3cocc3CC(C)(O)C2C1 (stereo not given) | -1.96%
9 | CC1C(OC(=O)c2ccccc2)C(O)C2C(C(=O)O)=COC(OC3OC(CO)C(O)C(O)C3O)C12 (stereo not given) | -0.43% [at 57.7 µM]
10 | COc1cccc2cc3c(c(O[C@@H]4O[C@H](CO[C@@H]5O[C@H](CO)[C@@H](O)[C@H](O)[C@H]5O)[C@@H](O)[C@H](O)[C@H]4O)c12)C(C)OC3=O (stereo not given in full) | -7.15% [at 57.7 µM]
11 | COc1ccc2cc(C(C)C(=O)Oc3ccc(C(N)=S)cc3)ccc2c1 (stereo not given) | 7.42%
12 | N#Cc1ccc2[nH]cc(CCCCN3CCN(c4ccc5oc(C(N)=O)cc5c4)CC3)c2c1 | -0.265%
13 | O=C(NCc1ccc(S(=O)(=O)c2cc(F)cc(F)c2)cc1)c1ccc2nccn2c1 | 1.4%
14 | CC(C)S(=O)(=O)NC[C@H](C)c1ccc(NC(=O)c2cc(F)cc(F)c2)cc1 | -4.08%
15 | COc1ccc(CCO[C@@H]2O[C@H](CO[C@@H]3OC[C@H](O)[C@H](O)[C@H]3O)[C@@H](O)[C@H](O)[C@H]2O)cc1 | 1.53% [at 57.7 µM]
16 | CC1(C)CC[C@]2(C(=O)O)[C@H](O)C[C@]3(C)C(=CCC4[C@@]5(C)CC[C@H](O[C@@H]6O[C@H](CO[C@@H]7OC[C@H](O)[C@H](O)[C@H]7O[C@@H]7OC[C@@H](O)[C@H](O)[C@H]7O)[C@@H](O)[C@H](O)[C@H]6O[C@@H]6O[C@H](CO)[C@@H](O)[C@H](O)[C@H]6O)C(C)(C)C5CC[C@]43C)[C@@H]2C1 (stereo not given in full) | -0.251% [at 30.2 µM]
17 | CC(C)(O)/C=C/CC(C)(O)C1C(O)CC2(C)C3CCC4C(C)(C)C(=O)CCC4(C)C3CCC12C (stereo not given) | 1.04% [at 57.7 µM]
18 | Cc1cc(N(C)C)ccc1-c1nc2ccc(-c3nc4ccc(N5CCN(C)CC5)cc4[nH]3)cc2[nH]1 | -7.38%
19 | CC12CCC(=O)C=C1C(O)CC1C2C(O)CC2(C)C1CC[C@]2(O)C(=O)CO (stereo not given in full) | 4.73% [at 30.2 µM]
20 | NC(=O)c1cccc(-c2cc(OC(=O)NC3CCCCC3)ccc2O)c1 | -1.58%
21 | Cc1cc(C)c2c(N)c(C(=O)NCc3ccc(Cl)cc3)sc2n1 | 2.17%
22 | CC(=O)OC12COC1CC(O)C1(C)C(=O)C(O)C3=C(C)C(OC(=O)C(O)C(NC(=O)OC(C)(C)C)c4ccccc4)CC(O)(C(OC(=O)c4ccccc4)C21)C3(C)C (stereo not given) | -10.5%
23 | O=C(O)/C=C/c1ccc(O)c(O[C@@H]2O[C@H](CO)[C@@H](O)[C@H](O)[C@H]2O)c1 | -0.547% [at 57.7 µM]
24 | CC(C)c1cc2c(c(O)c1O)[C@@]13CCCC(C)(C)[C@@H]1[C@H](OC3=O)C2=O | -13.8% [at 57.7 µM]
25 | O=C(O)Cc1ccc2oc(-c3ccc(NC(=O)/C=C/c4ccc(Br)cc4)c(F)c3)nc2c1 | -6.21%
26 | CC1(C)CC2=C3C=CC4C5(C)CCC(O)C(C)(C)C5CCC4(C)C3(C)CCC2(C)C(O)C1 (stereo not given) | 0.354% [at 57.7 µM]
27 | O=C(O)Cc1cn(C2OCC(O)C(O)C2O[C@@H]2O[C@H](CO)[C@@H](O)[C@H](O)[C@H]2O)c2ccccc12 (stereo not given in full) | 1.45% [at 57.7 µM]
28 | COC1CC(O[C@H]2CC[C@@]3(C)C(=CC[C@]4(O)C3[C@H](OC(C)=O)[C@@H](OC(=O)c3ccccc3)[C@]3(C)[C@@H](C(C)=O)CC[C@@]34O)C2)OC(C)C1OC1CC(OC)C(OC2CC(OC)C(OC3OC(C)C(OC4OC(CO)C(O)C(O)C4O)C(OC)C3O)C(C)O2)C(C)O1 (stereo not given in full) | -4.32% [at 12.4 µM]
29 | COc1ccc(CCC(=O)c2c(O)cc(O)cc2O[C@@H]2O[C@H](CO)[C@@H](O)[C@H](O)[C@H]2O)cc1 | 3.74% [at 57.7 µM]
30 | CC1=C(C)C(=O)OC(C(C)C2CCC3C4CC=C5CC(OC6OC(COC7OC(CO)C(O)C(O)C7O)C(O)C(O)C6O)CC(O)C5(C)C4CCC23C)C1 (stereo not given) | 5.64% [at 30.2 µM]
